# PMC4552634, “A New Set of Chemical Starting Points with Plasmodium falciparum Transmission-Blocking Potential for Antimalarial Drug Discovery” (PLoS ONE, 2015)
# In all, about 13,000 compounds went through this assay and about 3,200 (25%) showed an effect of 50% or more. Some of the results follow.
# Test system: P. falciparum stage V gametocytes
# Parameters: BacTiter-Glo ATP luminescence viability of purified stage V gametocytes in 384-well plates, per cent inhibition versus DMSO
# Conditions: 48 h, 5 µM; inhibitor
row,Compound,% Inhibition
1,O=C1c2ccccc2CCC1CCN1CC=C(c2c[nH]c3ccccc23)CC1 (stereo not drawn) [TCMDC-140685],-66.61%
2,Cc1cc(OCCCN2CCC(NC(=O)c3ccc(Br)cc3)C2)c2ccccc2n1 (stereo not drawn) [TCMDC-136284],3.225%
3,COc1ccc(Nc2nccc(N3CCC(NC(=O)c4cc5ccccc5s4)C3)n2)cc1 (stereo not drawn) [TCMDC-133614],-3.392%
4,O=S(=O)(NC1CCN(c2ccnc3cc(Cl)ccc23)C1)c1ccc(C(F)(F)F)cc1 (stereo not drawn) [TCMDC-133662],-7.86%
5,Cc1cc(N[C@@H](Cc2ccccc2)C(=O)NCc2cccc(F)c2)nc(Nc2ccccc2)n1 [TCMDC-134857],-8.236%
6,CN(C)CCCOc1ccc(CN2CC[C@H](NC(=O)c3ccc(Cl)c(Cl)c3)C2)cc1Cl [TCMDC-140272],19.07%
7,Cc1[nH]c(C)c(C(F)(F)F)c(=O)c1-c1ccc(Oc2ccc(OC(F)(F)F)cc2)cc1 [TCMDC-135444],33.82%
8,CCn1nc(C(=O)NC2CCOc3ccccc32)c2ccccc2c1=O (stereo not drawn) [TCMDC-124816],60.74%
9,COc1ccc(O)c(C(=O)c2cc(C(=O)NCCc3ccccc3)c(=O)n(CCc3ccccc3)c2)c1 [TCMDC-125435],-12.88%
10,Cc1ccc(C)c(CC(=O)N2CCC(n3c(C)nc4ccc(F)cc43)CC2)c1 [TCMDC-124790],89.97%
11,CCN1C(=O)C(CC(=O)Nc2cccc(Cl)c2)N(Cc2ccc(OC)c(OC)c2)C1=S (stereo not drawn) [TCMDC-123795],79.41%
12,Clc1cc(Nc2ccnc3ccc(Br)cc23)ccc1Oc1ccc2ccccc2c1Cl [TCMDC-124239],37.87%
13,O=C(NC1CCCCN(Cc2ccc3c(c2)OCCO3)C1)c1cc(-c2ccccc2F)cs1 (stereo not drawn) [TCMDC-134517],-15.69%
14,CCN(CC(C)O)C(=O)c1ccc(-c2cccc(-c3nc4cccc(C)c4[nH]3)c2)cc1 (stereo not drawn) [TCMDC-132502],84.23%
15,C=C[C@H]1CN2CC[C@@H]1C[C@H]2[C@H](O)c1cc(-c2ccc(F)cc2)nc2ccc(OC)cc12 [TCMDC-141374],31.93%
16,CCC(C)C#Cc1c(C)nc(N)nc1N (stereo not drawn) [TCMDC-137729],-55.19%
17,O=C(NC1CCN(CC2(c3ccc(Cl)cc3)CCC2)CC1)c1ccn[nH]1 [TCMDC-124830],58.08%
18,Cn1cncc1C(=O)Nc1cccc(-c2ccc(-c3nc4ccc(F)cc4[nH]3)cc2)c1 [TCMDC-137059],-26.92%
